These results are taken from ChEMBL document CHEMBL3433997, “St. Jude Leishmania screening dataset” (2016).

What all share (format): functional
The target of assay [1] is Solute carrier family 2, facilitated glucose transporter member 1 (Homo sapiens) (UniProt P11166). Briefly: ST_JUDE_LEISH: Cytotoxicity at 2uM final concentration against transgenic Leishmania Mexicana promastigotes LmGLUT1 that are glucose transport deficient and complemented with the human glucose transporter GLUT1. Activity is measured by DNA content using SYBR green in vitro.
Solute carrier family 2, facilitated glucose transporter member 1 (Homo sapiens), sequence (P11166 whole entry): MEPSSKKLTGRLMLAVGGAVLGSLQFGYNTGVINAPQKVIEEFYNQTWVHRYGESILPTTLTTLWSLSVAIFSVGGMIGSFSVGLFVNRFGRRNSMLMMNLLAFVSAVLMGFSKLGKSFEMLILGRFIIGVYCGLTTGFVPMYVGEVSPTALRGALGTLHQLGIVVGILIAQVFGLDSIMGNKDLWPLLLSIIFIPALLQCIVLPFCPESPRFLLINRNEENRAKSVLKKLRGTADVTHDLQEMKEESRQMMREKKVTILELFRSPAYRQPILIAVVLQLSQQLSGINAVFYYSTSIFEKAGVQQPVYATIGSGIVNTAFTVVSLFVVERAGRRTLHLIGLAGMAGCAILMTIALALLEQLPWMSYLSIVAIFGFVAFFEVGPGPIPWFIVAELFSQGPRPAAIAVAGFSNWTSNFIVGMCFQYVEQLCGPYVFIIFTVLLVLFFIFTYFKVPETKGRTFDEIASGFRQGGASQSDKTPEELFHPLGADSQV

For assay [2], the target named is Hexose transporter 1 (Plasmodium falciparum) (UniProt O97467). Briefly: ST_JUDE_LEISH: Cytotoxicity at 2uM final concentration against transgenic Leishmania Mexicana promastigotes LmPfHT that are glucose transport deficient and complemented with the Plasmodium falciparum hexose transporter. Activity is measured by DNA content using SYBR green in vitro.
The target in assay [3] is Glucose transporter (Leishmania mexicana) (UniProt O61059). Briefly: ST_JUDE_LEISH: Cytotoxicity at 2uM final concentration against transgenic Leishmania Mexicana promastigotes LmGT2 that are glucose transport deficient and complemented with the L. Mexicana glucose transporter 2. Activity is measured by DNA content using SYBR green in vitro.

With `CC(C)CC(=O)Nc1cc(=O)[nH]c2nc(-c3ccccc3)nn12`, the inhibition (usually the relative decrease from the control value, in per cent) turned out to be 3.45% in assay [1], 3.9% in assay [2] and 4.09% in assay [3].

Consider `COc1ccc(-c2cnc3ccc(N4CCCC4)nn23)cc1OC`, for which the inhibition in assay [1] worked out at 0.89%; in assay [2], 0.65%; in assay [3] it was 2.83%.

As for `O=[N+]([O-])c1ccc2c(c1)c1ccccc1n2Cc1ccccc1O`, the values for the inhibition in assay [1], in assay [2] and in assay [3] were 0.12%, 1.04% and -2.69%, respectively.

Take `O=C(Nc1cccc(CN2CCCN(Cc3cccc(O)c3)CC2)c1)c1ccc2ccccc2c1`: the inhibition was 1.01% in assay [1], 1.53% in assay [2] and -2.82% in assay [3].

Consider `CC(=O)N1CCC(C(=O)Nc2ccc(-c3cccc(-c4nc5cccc(C)c5[nH]4)c3)cc2)CC1`, for which the inhibition in assay [1] stood at 2.37%; in assay [2] it was 0.21%; in assay [3], 0.44%.

In the case of `COc1ccc(N(c2nc(-c3cc(Cl)ccc3Cl)cs2)C2CCNC2)cc1` (centres undefined), the results for the inhibition in assay [1], in assay [2] and in assay [3] were 4.89%, 4.65% and 1.24%, respectively.

In the case of `Cc1cccc2nc(-c3ccc(-c4ccc(CN5CCCC(O)C5)cc4)s3)[nH]c12` (centres undefined), the inhibition worked out at 6.59% in assay [1], 7.2% in assay [2] and 3.86% in assay [3].

`CC(C)c1ccc(NC(=O)NCC2CCCN(CCCCCNC(=O)/C=C/c3ccc(Cl)c(Cl)c3)C2)cc1` (centres undefined): the inhibition in assay [1] was 2.73%; in assay [2] it was 1.74%; in assay [3] it was 2.62%.

Take `O=C(NCCN1CCCC1)c1cccc(-c2ccc(-c3nc4cc(F)ccc4[nH]3)s2)c1`: the figures for the inhibition in assay [1], in assay [2] and in assay [3] were 2.21%, 2.37% and 3.1%, respectively.

`O=S(=O)(c1c(Cl)cc(Cl)cc1Cl)N1CCCCC(c2ccc(C(F)(F)F)cc2)=N1`: the inhibition in assay [1] was determined as 5.69%; in assay [2] it was 8.89%; in assay [3], 6.28%.

In the case of `CCc1cn(C)c2c(N3CCCC3=O)cc(C(=O)N[C@@H](Cc3ccccc3)[C@H](O)CNC(C)(C)c3cccc(C(F)(F)F)c3)cc12`, the inhibition in assay [1] was 4.78%; in assay [2], 3.46%; in assay [3], -1.12%.

In the case of `CCCC(=O)c1cnc2c(Oc3cc(Cl)ncn3)cccc2c1Nc1ccccc1C`, the inhibition in assay [1] was 6.96%; in assay [2], 4.84%; in assay [3], 6.89%.

With `CCc1c(CCNCCCCCCNCCc2ccc([N+](=O)[O-])cc2)ccc(OC)c1OC`, the inhibition is 12.1% in assay [1], 10.1% in assay [2] and 12.9% in assay [3].

Turning to `COc1ccc(NC(=O)Nc2ccc(C)c(-c3ccc(C(=O)NCCN4CCCC4)cc3)c2)cc1`, the inhibition is -1.56% in assay [1], -2.24% in assay [2] and -2.87% in assay [3].

Consider `O=C(NCCCCN1CCC(c2ccc3ccccc3c2O)CC1)c1ccc(-c2ccc(Cl)cc2)cc1`, for which the inhibition is 5.43% in assay [1], 3.32% in assay [2] and 3.45% in assay [3].

Turning to `Cc1ccc2nc3sc(C(=O)NCCCN4CCC(N5CCCCC5)CC4)cc3cc2c1`, the inhibition in assay [1] is -0.92%; in assay [2] it was 3.13%; in assay [3], 3.19%.

On to `Cc1cc(Nc2ccnc(-c3ccc(Cl)cc3)n2)ccn1`, for which the inhibition in assay [1] was 7.95%; in assay [2], 8.43%; in assay [3], 8.52%.

Consider `COc1ccc(-c2cncc3ccc(C(=O)NCCCn4ccnc4)nc23)cc1`, for which the inhibition in assay [1] was found to be 7.45%; in assay [2], 8.66%; in assay [3] it was 7.3%.

For the compound `CCCNC(=O)CN1CN(c2ccccc2)C2(CCN(C(=O)c3ccc(C(C)(C)C)cc3)CC2)C1=O`, the inhibition in assay [1] is -0.42%; in assay [2], 1.19%; in assay [3], -0.87%.

As for `CC(=O)Nc1ccc(S(=O)(=O)Nc2ccc(Nc3nc(C)cc(N(C)C)n3)cc2)cc1`, the results for the inhibition in assay [1], in assay [2] and in assay [3] were -1.06%, 0.57% and 2.61%, respectively.

On to `COc1cc2nccc(Nc3ccc(OCc4ccc(NC(C)=O)cc4)cc3)c2cc1OC`, for which the inhibition in assay [1] was 5.38%; in assay [2], 7.36%; in assay [3] it was 2.65%.

As to `CN1CCCN(c2ccnc3cc4c(cc23)N(C(=O)c2ccc(Cl)c(Cl)c2)CC4)CC1`, the inhibition in assay [1] came out at 0.8%; in assay [2], 1.89%; in assay [3], 1.54%.

For `O=C(Nc1ccc(-c2csc(-c3nc4ccccc4[nH]3)c2)cc1)Nc1ccc(Cl)c(Cl)c1`, the inhibition in assay [1] was 1.35%; in assay [2], 1.35%; in assay [3], -1.48%.

Consider `COc1cc2c(cc1C(F)(F)F)N(C(=O)Nc1cc(-c3ccncc3)cc(-c3cccnc3)c1)CC2`, for which the inhibition in assay [1] is 3.84%; in assay [2], -0.38%; in assay [3] it was -0.7%.

For `CCCNCc1ccc(-c2ccc(CN(CCOC)C(=O)CCCOCc3ccccc3)cc2)nc1`, the inhibition was 3.08% in assay [1], 1.41% in assay [2] and 0.45% in assay [3].

In the case of `Cn1nc(C(F)(F)F)c(-c2ccc(Br)cc2)c1NC(=O)Nc1ccc(F)cc1F`, the inhibition in assay [1] was determined as 1.12%; in assay [2], 1.19%; in assay [3] it was 1.25%.

Consider `CCCCOC(=O)C1=C(C)NC2=C(C(=O)CC(c3ccc(OC)c(OC)c3)C2)C1c1ccc(O)cc1` (centres undefined), for which the inhibition in assay [1] amounted to 10.4%; in assay [2] it was 1.48%; in assay [3], 3.3%.

As for `CCOC(=O)c1c(C)n(-c2ccccc2)c2ccc(OC(=O)COc3ccc(Cl)cc3Cl)cc12`, the inhibition is 7.5% in assay [1], 6.74% in assay [2] and 6.97% in assay [3].

For the compound `O=C(N[C@H]1CCN(CCc2ccc(O[C@H]3CCNC3)cc2)C1)c1ccc(Cl)c(Cl)c1`, the inhibition in assay [1] amounted to 14.2%; in assay [2], 10.1%; in assay [3], 14.5%.

`O=C(NCc1cccs1)[C@H](Cc1ccccc1)Nc1ccnc(NCCc2ccccc2)n1`: the inhibition in assay [1] was -0.12%; in assay [2], -1.06%; in assay [3], -0.38%.

`CCc1n[nH]c(C(=O)Nc2cccc(N3CCCC3)c2)c1C`: the inhibition is 0.38% in assay [1], 1.73% in assay [2] and -1.36% in assay [3].

`Cc1cc(OCc2ccccc2)c(OCc2ccccc2)cc1C(O)CN(C)Cc1ccccc1` (centres undefined): the inhibition was 0.44% in assay [1], 1.08% in assay [2] and -0.1% in assay [3].

With `Cc1cc(N[C@@H](Cc2ccccc2)C(=O)NCc2cccs2)nc(NCCc2ccccc2)n1`, the results for the inhibition in assay [1], in assay [2] and in assay [3] were 2.96%, 2.94% and -1.2%, respectively.
